Source: PubChem BioAssay (NCI)
Where “and” joins values, the source holds several entries; their conditions need not be identical. Equal values may be shown once. About 83,000 compounds went through this panel and 20% of them were active in at least one assay; those are over-represented in the sample as a whole.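 Each cell line was grown in a 96-well plate and treated with one concentration of compound for 48 hours. Values below 10 were considered active.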 A number with no mark means an inactive call. Calls of active or inactive are those of the source.

Tests used:
Assay in all cases: NCI-60 one-dose screen, 48 h (100 = growth as untreated, 0 = no growth, -100 = all killed)
Settings in all cases: 10 µM unless noted
SK-MEL-2 melanoma = tested on: SK-MEL-2 melanoma
EKVX NSCLC = tested on: EKVX NSCLC
SN12C renal = tested on: SN12C renal
UO-31 renal = tested on: UO-31 renal
TK-10 renal = tested on: TK-10 renal
ACHN renal = tested on: ACHN renal
CAKI-1 renal = tested on: CAKI-1 renal
A498 renal = tested on: A498 renal
CCRF-CEM leukemia = tested on: CCRF-CEM leukemia
MOLT-4 leukemia = tested on: MOLT-4 leukemia

| SMILES | growth (SK-MEL-2 melanoma) | growth (EKVX NSCLC) | growth (SN12C renal) | growth (UO-31 renal) | growth (TK-10 renal) | growth (ACHN renal) | growth (CAKI-1 renal) | growth (A498 renal) | growth (CCRF-CEM leukemia) | growth (MOLT-4 leukemia) |
| --- | --- | --- | --- | --- | --- | --- | --- | --- | --- | --- |
| C/C=C(/C)C(=O)O[C@@H]1CC(C)(C)CC2C34OC(=O)[C@@]21CC[C@@]3(C)[C@]1(C)CCC2C(C)(C)C(=O)CC[C@]2(C)C1C[C@@H]4Cl (stereo not given in full) | 103% | 92% | 102% | 84.2% | 87.2% | 102% | 79.9% | 89.7% | 98.1% | 99.6% |
| N#Cc1ccccc1OCC(=O)Nc1nc2c(s1)COc1ccccc1-2 | 88.7% | 86.7% | 96.2% | 72.4% | 140% | 102% | 99.2% | 130% | 96% | 77.5% |
| COc1ccc(/C(C)=C(\c2ccc(OCCN3CCOCC3)cc2)c2ccc(OC(=O)C3CCCCC3)cc2)cc1 | 104% | 107% | 113% | 101% | 104% | 98% | 101% | 110% | 111% | 117% |
| CCCCCCCCn1ccc2cc(NC(=O)CN3CCN(c4nc(C)cc(N5CCCCC5)n4)CC3)ccc21 | 114% | 79.4% | 91.9% | 58.4% | 98.5% | 91.7% | 86.8% | 104% | -43.6% (active) | 0.667% (active) |
| C=C1C(=O)O[C@@H]2[C@H]3[C@H](COC(C)=O)[C@@H](OC(C)=O)C[C@H]3C(=C)[C@@H](O)C[C@@H]12 | 88% | 110% | 92.9% | 87.9% | 82.4% | 85.9% | 87.8% | 121% | 61.8% | 89.8% |
| Clc1ccc(/C=N\N2CCCCCC2)cc1 | 122% and 106% | 88.7% and 90.9% | 90.9% and 106% | 88.4% | 105% and 103% | 99.5% and 102% | 124% and 94.9% | 79.6% | 101% | 109% and 99.4% |
| N#Cc1c(-c2cccc(F)c2)cc(-c2cccnc2)[nH]c1=O | 110% | 106% | 96.4% | 90.2% | 106% | 101% | 95.9% | 116% | 104% | 99.7% |
| O=C(CCCCCCCCC(=O)N/N=C\c1ccccc1O)N/N=C\c1ccccc1O | 32% | 26.3% | 21.6% | 13.2% | 46.4% | 14.7% | 9.16% (active) | 46.5% | 10.8% | 15% |
| Cn1cc(C2=C(c3cccc4ccccc34)C(=O)NC2=O)c2cc(Br)ccc21 | 111% | 88.5% | 95.2% | 80.8% | 101% | 80.6% | 69.2% | 69.8% | 84% | 77.1% |
| C=C1C(=O)O[C@H]2[C@H]1CC/C(CNS(=O)(=O)c1ccc3ccccc3c1)=C\CC[C@@]1(C)O[C@@H]21 | 43.7% | 66.6% | 29.1% | -88% (active) | -78.5% (active) | -39.3% (active) | 15.3% | 58.2% | -18.1% (active) | -27.6% (active) |
| Cc1cnc(C(=O)NNc2nc3sc4c(c3c(=O)[nH]2)C(C)CCC4)cn1 (stereo not given) | 24.7% | 23.5% | 26% | 4.88% (active) | 33.5% | 11.8% | 6.98% (active) | 33.9% | 11.8% | 15.7% |
| CC(=O)N1N=C(c2ccc(Nc3nc(Nc4ccc(F)cc4)nc(Nc4ccc(Cl)cc4)n3)cc2)CC1c1ccc(N(C)C)cc1 (stereo not given) | 30.8% | 43.1% | 66% | 50.8% | 50.5% | 61.8% | 35.3% | 68.4% | -27.6% (active) | 29.4% |
| COc1cc(CNC(=O)CCCC/C=C/C(C)C)ccc1OCc1cn(-c2ccc([N+](=O)[O-])cc2)nn1 | 92% | 75.3% | 91.7% | 60.6% | 92.7% | 90.7% | 96.7% | 82% | 84.9% | 79.3% |
| Cc1ccc(C(=O)Nc2nc3c(s2)CN(Cc2ccccc2)CC3)cn1 | 93% | 90.4% | 89.7% | 80.5% | 89.4% | 100% | 65.2% | 89.9% | 85.5% | 95.6% |
| Cc1nc(-n2[nH]c(=O)ccc2=O)sc1N=Nc1ccccc1 | 108% | 96.5% | 97.7% | 84.1% | 121% | 99.5% | 91.5% | 105% | 100% | 99.4% |
| COc1cc(/C=C2/C=C(c3ccc(C(C)(C)C)cc3)N(CCc3ccc(S(N)(=O)=O)cc3)C2=O)cc(OC)c1OC | 79.2% | 51.3% | 64.7% | 37.1% | 82.1% | 49.5% | 71.6% | 82.4% | 29.3% | 16.3% |
| CN1Cn2c(ccc2C(F)(F)F)C(=O)CS1(=O)=O | 105% | 99.2% | 104% | 82.9% | 103% | 99.4% | 94.1% | 96.1% | 105% | 101% |
| CCOC(=O)c1ccc(Nc2ncnc3c2cnn3-c2cccc(F)c2)cc1 | 114% | 97.5% | 95% | 72.1% | 115% | 96.5% | 84.8% | 99% | 95.6% | 99.2% |
| O=C(N=Nc1c(O)[nH]c2ccccc12)Nc1ccc(Br)cc1 | 93.5% | 86.6% | 99.3% | 66.8% | 90% | 83.7% | 76.3% | 72% | -43.8% (active) | 90.2% |
| N=c1ccccn1CCO | 104% | 121% | 98.1% | 85.4% | 109% | 102% | 106% | 89.9% | 102% | 93.4% |
| [2H]C([2H])([2H])Oc1cccc(/C=C/C(=O)/C=C(/C=C/c2cccc(OC([2H])([2H])[2H])c2OC([2H])([2H])[2H])OB(F)F)c1OC([2H])([2H])[2H] | 116% | 93.6% | 74% | 51.5% | 99.9% | 51.5% | 58.1% | 117% | 4.12% (active) | 15.6% |
| c1ccc(-c2cc(-c3cc(-c4ccccc4)on3)no2)cc1 | 20.5% | 121% | 92.9% | 92.1% | 104% | -3.89% (active) | 35.5% | 97.6% | 81.9% | 63.7% |
| Cc1c(C(=O)OCCCCOC(=O)c2c(C)n(C)c3scc[n+]23)[n+]2ccsc2n1C | 106% | 95.6% | 90.8% | 78.9% | 114% | 97.2% | 101% | 156% | 96.4% | 94.9% |
| O=S(=O)(Nc1ccc(F)cc1)c1ccc(-c2cnc(C3CC3)o2)cc1 | 12.8% | 44.4% | 35.5% | 36.3% | 32.4% | 32% | 36.3% | 14.1% | 10.5% | 12.7% |
| COc1ccc(-c2nc(Cl)c3c(C)nn(-c4ccc(F)cc4)c3n2)cc1 | 91.9% | 111% | 99% | 97.3% | 98% | 106% | 107% | 101% | 102% | 103% |
| C#CCn1cnc2cnc(Nc3cccc(NC(=O)CCl)c3)nc21 | -14.1% [6.25 µM] (active) | 69.1% [6.25 µM] | 6.82% [6.25 µM] (active) | -71.1% [6.25 µM] (active) | -5.69% [6.25 µM] (active) | -39.9% [6.25 µM] (active) | -34.2% [6.25 µM] (active) | -42.2% [6.25 µM] (active) | 1.51% [6.25 µM] (active) | 0.772% [6.25 µM] (active) |
